PubChem BioAssay AID2810 (NMMLSC, 2010)
The whole screen tested about 1,200 compounds, of which about 65 (5%) were called active.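 How the source made its calls: active means at either tested dose, response and 90th-percentile vesicle-stain brightness of CD8 cells under set limits and under 9% cells vesicle-bound; inactive means the rest.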 The sample as a whole holds a higher share of actives than the screen did.

Assay: modulators of CD8 T cell-vesicle binding, confirmation, cherry-picked primary hits, two concentrations (AID 2810);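 on percent response (vesicle binding): ratio of mean FL2 vesicle stain of CD8+ cells to that row's control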
Conditions: 2C CD8+ T cell-vesicle binding, flow cytometry; for double positive events: CD8+/vesicle+ events
[1] = at 15.4 µM, stronger effect = lower value

Which double positive events (at 7.7 µM) does the source give for `COc1ccc(NC(=O)Nc2c(O)ccc3ccccc23)cc1` here?
The double positive events was 5.2%.

What about the double positive events [1] of the same molecule?
Its double positive events is 17.7%.

What about the percent response (vesicle binding) [1] of the same molecule?
Its percent response (vesicle binding) is 132% (inactive).

And the percent response (vesicle binding) (response, at 7.7 µM)?
The percent response (vesicle binding) was 173%.

For `COc1ccc(NC(=O)COC(=O)c2cc(Cl)ccc2O)cc1S(=O)(=O)N1CCCCC1`, which double positive events (at 7.7 µM) is on record?
Its double positive events is 27%.

And the double positive events [1]?
The double positive events was 23.1%.

And the percent response (vesicle binding) [1]?
The percent response (vesicle binding) was 366% (inactive).

And the percent response (vesicle binding) (response, at 7.7 µM)?
The percent response (vesicle binding) was 227%.

What does the source list for `COc1ccc(C(=O)O)cc1S(=O)(=O)Nc1cccc(C)c1`?
double positive events (at 7.7 µM): 14.1%; double positive events [1]: 17.7%; percent response (vesicle binding) [1]: 296% (inactive); percent response (vesicle binding) (response, at 7.7 µM): 181%

With `CSCCC(NC(=O)c1ccc(=O)n(C)n1)c1nc2ccccc2[nH]1` (configuration not stated) as the molecule, how does the double positive events (at 7.7 µM) read?
The double positive events was 14.9%.

And the double positive events [1]?
The double positive events was 0.9%.

And the percent response (vesicle binding) [1]?
The percent response (vesicle binding) was 42% (active).

What about the percent response (vesicle binding) (response, at 7.7 µM) of the same molecule?
The percent response (vesicle binding) was 254%.

With `CC(=O)NN1C(=O)c2ccccc2NC1c1ccco1` (configuration not stated) as the molecule, how does the double positive events (at 7.7 µM) read?
The double positive events was 23%.

And the double positive events [1]?
Its double positive events is 11.1%.

And the percent response (vesicle binding) [1]?
The percent response (vesicle binding) was 280% (inactive).

What about the percent response (vesicle binding) (response, at 7.7 µM) of the same molecule?
Its percent response (vesicle binding) is 361%.

What does the source list for `CCCCNC(=O)c1cnc2n(c1=O)CCS2`?
double positive events (at 7.7 µM): 38.7%; double positive events [1]: 14.7%; percent response (vesicle binding) [1]: 184% (inactive); percent response (vesicle binding) (response, at 7.7 µM): 399%

Which results are given for `Cc1ccc2oc(=O)c(/C=C(\O)c3sc(C)nc3C)nc2c1`?
double positive events (at 7.7 µM): 17.5%; double positive events [1]: 0.7%; percent response (vesicle binding) [1]: 16.1% (active); percent response (vesicle binding) (response, at 7.7 µM): 163%

With `Cc1ccc(NC(=S)N(CCCN2CCOCC2)Cc2cccs2)c(C)c1` as the molecule, how does the double positive events (at 7.7 µM) read?
The double positive events was 8.8%.

What about the double positive events [1] of the same molecule?
Its double positive events is 24.8%.

What about the percent response (vesicle binding) [1] of the same molecule?
The percent response (vesicle binding) was 268% (inactive).

What about the percent response (vesicle binding) (response, at 7.7 µM) of the same molecule?
Its percent response (vesicle binding) is 149%.

Which double positive events (at 7.7 µM) does the source give for `COc1ccc(N(CC(=O)O)S(C)(=O)=O)cc1OC` here?
Its double positive events is 24.1%.

And the double positive events [1]?
The double positive events was 30.5%.

What about the percent response (vesicle binding) [1] of the same molecule?
The percent response (vesicle binding) was 229% (inactive).

What about the percent response (vesicle binding) (response, at 7.7 µM) of the same molecule?
Its percent response (vesicle binding) is 691%.

Which results are given for `COCC(C)NC(=O)CSc1nc2cc(S(=O)(=O)N3CCCCC3)ccc2o1` (configuration not stated)?
double positive events (at 7.7 µM): 13.5%; double positive events [1]: 13.6%; percent response (vesicle binding) [1]: 131% (inactive); percent response (vesicle binding) (response, at 7.7 µM): 364%

Which double positive events (at 7.7 µM) does the source give for `O=C1CCCc2sccc2N1` here?
Its double positive events is 17.6%.

And the double positive events [1]?
Its double positive events is 1.1%.

And the percent response (vesicle binding) [1]?
Its percent response (vesicle binding) is 33.4% (active).

And the percent response (vesicle binding) (response, at 7.7 µM)?
Its percent response (vesicle binding) is 308%.

For `CS(=O)(=O)c1cccc(-c2csc(N3CCC(C(N)=O)CC3)n2)c1`, which double positive events (at 7.7 µM) is on record?
Its double positive events is 18.3%.

And the double positive events [1]?
The double positive events was 37.8%.

What about the percent response (vesicle binding) [1] of the same molecule?
Its percent response (vesicle binding) is 182% (inactive).

And the percent response (vesicle binding) (response, at 7.7 µM)?
Its percent response (vesicle binding) is 192%.

For `CCOC(=O)N1CCN(Cc2nc(-c3ccc(C)cc3)no2)CC1`, which double positive events (at 7.7 µM) is on record?
The double positive events was 14.7%.

And the double positive events [1]?
Its double positive events is 4.6%.

And the percent response (vesicle binding) [1]?
Its percent response (vesicle binding) is 63% (inactive).

And the percent response (vesicle binding) (response, at 7.7 µM)?
The percent response (vesicle binding) was 286%.

Which double positive events (at 7.7 µM) does the source give for `Cc1ccc(C)c(OC(=O)c2cncc(Br)c2)c1` here?
Its double positive events is 18.1%.

And the double positive events [1]?
The double positive events was 15.8%.

What about the percent response (vesicle binding) [1] of the same molecule?
The percent response (vesicle binding) was 147% (inactive).

What about the percent response (vesicle binding) (response, at 7.7 µM) of the same molecule?
Its percent response (vesicle binding) is 268%.

Which results are given for `COc1ccc(NCc2nc3ccccc3n2CCOc2ccccc2)cc1`?
double positive events (at 7.7 µM): 35.8%; double positive events [1]: 10.6%; percent response (vesicle binding) [1]: 221% (inactive); percent response (vesicle binding) (response, at 7.7 µM): 261%

With `COc1cc(CC(=O)OCC(=O)NCc2ccc(C)cc2)cc(OC)c1OC` as the molecule, how does the double positive events (at 7.7 µM) read?
Its double positive events is 12.7%.

And the double positive events [1]?
The double positive events was 21.2%.

What about the percent response (vesicle binding) [1] of the same molecule?
The percent response (vesicle binding) was 138% (inactive).

And the percent response (vesicle binding) (response, at 7.7 µM)?
Its percent response (vesicle binding) is 165%.

For `COc1ccc(NC(=O)CN2CCN(S(=O)(=O)c3ccc(Cl)cc3)CC2)cc1`, which double positive events (at 7.7 µM) is on record?
Its double positive events is 31.1%.

What about the double positive events [1] of the same molecule?
Its double positive events is 12%.

And the percent response (vesicle binding) [1]?
The percent response (vesicle binding) was 124% (inactive).

What about the percent response (vesicle binding) (response, at 7.7 µM) of the same molecule?
The percent response (vesicle binding) was 164%.

With `O=C(Nc1nnc(C2=COCCO2)o1)C1CCCCC1` as the molecule, how does the double positive events (at 7.7 µM) read?
Its double positive events is 47.3%.

And the double positive events [1]?
The double positive events was 23%.

What about the percent response (vesicle binding) [1] of the same molecule?
Its percent response (vesicle binding) is 200% (inactive).

And the percent response (vesicle binding) (response, at 7.7 µM)?
The percent response (vesicle binding) was 280%.

What does the source list for `CC1c2ccsc2CCN1C(=O)NC(=O)c1ccc(Cl)cc1` (configuration not stated)?
double positive events (at 7.7 µM): 20.6%; double positive events [1]: 18.4%; percent response (vesicle binding) [1]: 185% (inactive); percent response (vesicle binding) (response, at 7.7 µM): 486%

Which double positive events (at 7.7 µM) does the source give for `CCCCCCCCn1c2c(c(=N)c3c1CCC3)CCCC2` here?
Its double positive events is 1.8%.

And the double positive events [1]?
Its double positive events is 5.8%.

What about the percent response (vesicle binding) [1] of the same molecule?
Its percent response (vesicle binding) is 46.9% (active).

And the percent response (vesicle binding) (response, at 7.7 µM)?
The percent response (vesicle binding) was 54.6%.

For `COc1ccc([C@H]2CC(=O)C=C(/C=C/c3ccccc3)C2)cc1`, which double positive events (at 7.7 µM) is on record?
The double positive events was 19.1%.

What about the double positive events [1] of the same molecule?
The double positive events was 3.3%.

What about the percent response (vesicle binding) [1] of the same molecule?
Its percent response (vesicle binding) is 36.9% (active).

And the percent response (vesicle binding) (response, at 7.7 µM)?
The percent response (vesicle binding) was 286%.

Which double positive events (at 7.7 µM) does the source give for `CCn1c(=O)cc(SCC(=O)N(C)Cc2ccccc2)c2ccccc21` here?
The double positive events was 24.8%.

And the double positive events [1]?
Its double positive events is 14%.

And the percent response (vesicle binding) [1]?
Its percent response (vesicle binding) is 193% (inactive).

What about the percent response (vesicle binding) (response, at 7.7 µM) of the same molecule?
Its percent response (vesicle binding) is 224%.

With `CCOc1ccc(CCNC(=O)c2cccc(-n3cnnn3)c2)cc1OCC` as the molecule, how does the double positive events (at 7.7 µM) read?
The double positive events was 7.9%.

And the double positive events [1]?
The double positive events was 4.2%.

What about the percent response (vesicle binding) [1] of the same molecule?
The percent response (vesicle binding) was 39.3% (active).

And the percent response (vesicle binding) (response, at 7.7 µM)?
Its percent response (vesicle binding) is 237%.

Which double positive events (at 7.7 µM) does the source give for `CCN1CCN(c2ccc(NC(=O)c3cc4ccccc4cc3OC)cc2C)CC1` here?
The double positive events was 21.2%.

And the double positive events [1]?
Its double positive events is 1.8%.

And the percent response (vesicle binding) [1]?
Its percent response (vesicle binding) is 55.9% (active).

And the percent response (vesicle binding) (response, at 7.7 µM)?
Its percent response (vesicle binding) is 373%.

Which results are given for `CCOc1ccccc1NC(=O)c1ccc(CN2CCc3ccccc3C2)cc1`?
double positive events (at 7.7 µM): 11.5%; double positive events [1]: 30%; percent response (vesicle binding) [1]: 739% (inactive); percent response (vesicle binding) (response, at 7.7 µM): 110%

Which double positive events (at 7.7 µM) does the source give for `CN1CCN(c2oc(-c3ccc([N+](=O)[O-])cc3)nc2C#N)CC1` here?
The double positive events was 8.5%.

And the double positive events [1]?
The double positive events was 9.4%.

What about the percent response (vesicle binding) [1] of the same molecule?
Its percent response (vesicle binding) is 143% (inactive).

What about the percent response (vesicle binding) (response, at 7.7 µM) of the same molecule?
The percent response (vesicle binding) was 149%.

For `Cc1sc2ncnc(NCC(C)(C)N3CCOCC3)c2c1C`, which double positive events (at 7.7 µM) is on record?
Its double positive events is 6.4%.

What about the double positive events [1] of the same molecule?
The double positive events was 1.9%.

And the percent response (vesicle binding) [1]?
The percent response (vesicle binding) was 49.2% (active).

And the percent response (vesicle binding) (response, at 7.7 µM)?
The percent response (vesicle binding) was 251%.

Which results are given for `COc1ccc2nc(SCC(=O)Nc3ccc4c(c3)OCCO4)[nH]c2c1`?
double positive events (at 7.7 µM): 10.5%; double positive events [1]: 19.8%; percent response (vesicle binding) [1]: 168% (inactive); percent response (vesicle binding) (response, at 7.7 µM): 164%

With `CCOc1ccccc1NC(=O)CN(c1ccc(C)cc1)S(=O)(=O)c1c(C)noc1C` as the molecule, how does the double positive events (at 7.7 µM) read?
Its double positive events is 30.1%.

And the double positive events [1]?
The double positive events was 16.7%.

What about the percent response (vesicle binding) [1] of the same molecule?
The percent response (vesicle binding) was 129% (inactive).

And the percent response (vesicle binding) (response, at 7.7 µM)?
Its percent response (vesicle binding) is 502%.

What does the source list for `Cc1ncc([N+](=O)[O-])n1Cc1cccc(F)c1`?
double positive events (at 7.7 µM): 7.3%; double positive events [1]: 11.5%; percent response (vesicle binding) [1]: 118% (inactive); percent response (vesicle binding) (response, at 7.7 µM): 274%

Which double positive events (at 7.7 µM) does the source give for `COc1ccc(Br)cc1CN(C)C(=O)c1ccc2c(c1)NC(=O)C(C)S2` (configuration not stated) here?
Its double positive events is 38.9%.

And the double positive events [1]?
The double positive events was 17.5%.

What about the percent response (vesicle binding) [1] of the same molecule?
The percent response (vesicle binding) was 221% (inactive).

What about the percent response (vesicle binding) (response, at 7.7 µM) of the same molecule?
Its percent response (vesicle binding) is 368%.

What does the source list for `Cc1ccc(CN2CC(=O)N3[C@H]4c5cc(C)ccc5OC[C@@H]4[C@H](c4ccccc4)[C@]3(C)C2=O)cc1`?
double positive events (at 7.7 µM): 8.3%; double positive events [1]: 11.2%; percent response (vesicle binding) [1]: 109% (inactive); percent response (vesicle binding) (response, at 7.7 µM): 231%

Which results are given for `Cc1nnc(NC(=O)c2ccc(S(=O)(=O)N(C)c3ccccc3)cc2)s1`?
double positive events (at 7.7 µM): 9.6%; double positive events [1]: 37.9%; percent response (vesicle binding) [1]: 156% (inactive); percent response (vesicle binding) (response, at 7.7 µM): 134%
